Test results from PubChem BioAssay (EPA / NIEHS).
Results filed as inconclusive are left out. Activity calls are given as the source filed them. How the source made its calls, unless noted: active means hit-call score of the fitted dose curve at least 0.9, where 1 is the maximum; inactive means score below 0.9.

Columns and labels:
[1] = biological target: Myc proto-oncogene protein (Homo sapiens) (UniProt P01106); experiment: ATG_Myc_CIS: Attagene CIS-FACTORIAL HepG2 Assay for human Myelocytomatosis (Myc) Proto-Oncogene Transcription Factor (AID 2282990); conditions: HepG2, Attagene cis-reporter transcription factor activity; actives raise or lower the signal
Chain of Myc proto-oncogene protein (Homo sapiens) (P01106 whole entry, looked up): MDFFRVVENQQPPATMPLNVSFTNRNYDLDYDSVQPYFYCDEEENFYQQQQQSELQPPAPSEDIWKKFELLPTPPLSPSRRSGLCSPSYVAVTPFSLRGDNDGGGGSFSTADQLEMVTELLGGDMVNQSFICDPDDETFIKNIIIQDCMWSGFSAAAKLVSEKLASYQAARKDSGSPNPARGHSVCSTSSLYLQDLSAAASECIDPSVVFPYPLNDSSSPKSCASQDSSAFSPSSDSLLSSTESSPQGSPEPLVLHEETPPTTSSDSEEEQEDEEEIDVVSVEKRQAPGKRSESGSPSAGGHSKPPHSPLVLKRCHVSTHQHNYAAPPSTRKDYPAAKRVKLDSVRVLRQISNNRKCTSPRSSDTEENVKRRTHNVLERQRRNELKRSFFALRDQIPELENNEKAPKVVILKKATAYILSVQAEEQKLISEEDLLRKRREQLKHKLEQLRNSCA
Method in brief: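 HepG2, transient MRTU transfection (cis promoters, endogenous TFs); 24 h dosing; TriZol RNA → oligo(dT) RT → PCR → 6-FAM primer extension → HpaI cut → CE. Bidirectional fit vs DMSO.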

[2] = ATG_NF_kB_CIS: Attagene CIS-FACTORIAL HepG2 Assay for human Nuclear Factor Kappa B (NF-kB) (AID 2282991); conditions: HepG2 Attagene cis-factorial NF-kB reporter mRNA; actives raise or lower the signal
Method in brief: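 Transient MRTU transfection of human HepG2 liver cells → 24 h chemical exposure → total RNA, oligo(dT) RT → PCR, 6-FAM primer extension, HpaI digest 2 h 37 C → CE fragment analysis. Bidirectional fitting, DMSO negative control.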

[3] = ATG_NRF2_ARE_CIS: Attagene CIS-FACTORIAL HepG2 Assay for human Nuclear Factor Erythroid 2 Related Factor 2 (NFR2) response to Antioxidant Response Elements (ARE) (AID 2282992); conditions: HepG2 Attagene ARE/NRF2 reporter, transcription factor activity; actives raise or lower the signal;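 on AC50: reporter mRNA level measured by RT-PCR and capillary electrophoresis fluorescence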
Method in brief: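 HepG2 cells transiently transfected with multiplexed cis-regulated reporter transcription units measure endogenous transcription factor activity. Reporter mRNA at 24 h is quantified by RT-PCR, fluorescent labelling and capillary electrophoresis, with bidirectional fitting relative to DMSO.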

[4] = ATG_Oct_MLP_CIS: Attagene CIS-FACTORIAL HepG2 Assay for human Octamer-Binding Transcription Factor (Oct) (AID 2282993); conditions: HepG2 Attagene cis-factorial Oct reporter, mRNA; actives raise or lower the signal
Method in brief: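 After 24 h compound exposure, transfected HepG2 cells were lysed for total RNA; reporter-specific cDNA was PCR-amplified, fluorescently labelled and sized by capillary electrophoresis. Bidirectional curve fitting used DMSO as baseline.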

[5] = biological target: Cellular tumor antigen p53 (Homo sapiens) (UniProt P04637); experiment: ATG_p53_CIS: Attagene CIS-FACTORIAL HepG2 Assay for human p53 Transcription Factor (AID 2282994); conditions: HepG2 p53 cis-element reporter, Attagene mRNA; actives raise or lower the signal
Chain of Cellular tumor antigen p53 (Homo sapiens) (P04637 whole entry, looked up): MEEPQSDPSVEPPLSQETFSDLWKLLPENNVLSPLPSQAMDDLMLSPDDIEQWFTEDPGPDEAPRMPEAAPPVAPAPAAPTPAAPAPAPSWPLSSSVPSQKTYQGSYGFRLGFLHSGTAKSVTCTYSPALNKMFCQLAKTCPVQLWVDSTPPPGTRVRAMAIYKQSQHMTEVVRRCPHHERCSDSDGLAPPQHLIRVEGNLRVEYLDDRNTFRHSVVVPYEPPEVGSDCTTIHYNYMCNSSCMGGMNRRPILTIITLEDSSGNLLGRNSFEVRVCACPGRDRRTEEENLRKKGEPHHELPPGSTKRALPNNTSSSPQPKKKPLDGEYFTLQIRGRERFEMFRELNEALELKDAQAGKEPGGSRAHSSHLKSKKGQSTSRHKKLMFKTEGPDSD
Method in brief: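 HepG2 cells transiently transfected with multiplexed cis-regulated reporter transcription units read endogenous TF activity. After 24 h compound exposure, reporter mRNA was quantified by RT-PCR, fluorescent labelling, HpaI digestion and capillary electrophoresis; bidirectional fits versus DMSO baseline.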

[6] = BSK_3C_uPAR: BioMAP Diversity Plus: 3C Assay for Urokinase-type plasminogen activator receptor (uPAR) Biomarker Activity (AID 2282998); conditions: BioMAP 3C HUVEC, uPAR biomarker ELISA; actives raise or lower the signal
Method in brief: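 Values derive from bidirectional curve fitting relative to DMSO, which served as baseline of activity. uPAR was measured by ELISA in human umbilical vein endothelial primary cultures 24 h after compound addition.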

[7] = BSK_3C_VCAM1: BioMAP Diversity Plus: 3C Assay for Vascular cell adhesion molecule 1 (VCAM1) Biomarker Activity (AID 2282999); conditions: BioMAP 3C HUVEC, VCAM1 ELISA, cytokine-stimulated; actives raise or lower the signal
Method in brief: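 Endothelial cells from human umbilical vein are treated with test chemical. At 24 h, VCAM-1 is measured by ELISA, and responses in either direction are fitted relative to DMSO.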

[8] = BSK_4H_Eotaxin3: BioMAP Diversity Plus: 4H Assay for Eotaxin 3 Biomarker Activity (AID 2283000); conditions: primary human endothelial cells (HUVEC); actives raise or lower the signal
Method in brief: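 ELISA quantitation of CCL26 (Eotaxin-3) protein from chemically dosed human vascular endothelial cells at 24 h; increases and decreases both scored relative to DMSO-treated baseline.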

[9] = biological target: human Peroxisome Proliferator-activated Receptor alpha (PPARa), PPARA (gene 5465) (UniProt Q07869); experiment: ATG_PPARa_TRANS: Attagene TRANS-FACTORIAL HepG2 Assay for human Peroxisome Proliferator-activated Receptor alpha (PPARa) (AID 2283001; active means hit-call score of the fitted dose curve at least 0.9, where 1 is the maximum)
Method in brief: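 Read-out is fluorescence of reporter cDNA fragments resolved by capillary electrophoresis after RT-PCR. Human HepG2 liver cells carried transfected PPARa-Gal4 chimera and GAL4-UAS reporter units, treated 24 h; activity scored as increase over DMSO.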

[10] = read-out: Intercellular Adhesion Molecule 1 (ICAM1), ICAM1 (gene 3383); experiment: BSK_3C_ICAM1: BioMAP Diversity Plus: 3C Assay for Intercellular Adhesion Molecule 1 (ICAM1) Biomarker Activity (AID 2283003); conditions: primary human endothelial cells (HUVEC); actives raise or lower the signal
Method in brief: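 HUVEC primary cells stimulated under 3C conditions; ICAM1 measured by ELISA 24 h after compound dosing. Curves fitted bidirectionally against the DMSO baseline. Overt cytotoxicity checked by SRB staining of parallel cultures.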

[11] = BSK_3C_Proliferation: Cell Proliferation Assessment in the BioMAP Diversity Plus: 3C Assay (AID 2283006); conditions: primary human endothelial cells (HUVEC);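 further: potency may reflect either rise or fall in cell number versus DMSO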
Method in brief: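 Subconfluent HUVEC (3C system) cultured with chemical; relative cell number read at 48 h by sulforhodamine B total-protein staining (0.1% SRB after 10% TCA fixation, 560 nm). Bidirectional fit relative to DMSO.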

[12] = biological target: Peroxisome proliferator-activated receptor gamma (Homo sapiens) (UniProt P37231); experiment: ATG_PPARg_TRANS: Attagene TRANS-FACTORIAL HepG2 Assay for human Peroxisome Proliferator-activated Receptor-gamma (PPARg) (AID 2283007; active means hit-call score of the fitted dose curve at least 0.9, where 1 is the maximum)
Chain of Peroxisome proliferator-activated receptor gamma (Homo sapiens) (P37231 whole entry, looked up, the tested form may be a part): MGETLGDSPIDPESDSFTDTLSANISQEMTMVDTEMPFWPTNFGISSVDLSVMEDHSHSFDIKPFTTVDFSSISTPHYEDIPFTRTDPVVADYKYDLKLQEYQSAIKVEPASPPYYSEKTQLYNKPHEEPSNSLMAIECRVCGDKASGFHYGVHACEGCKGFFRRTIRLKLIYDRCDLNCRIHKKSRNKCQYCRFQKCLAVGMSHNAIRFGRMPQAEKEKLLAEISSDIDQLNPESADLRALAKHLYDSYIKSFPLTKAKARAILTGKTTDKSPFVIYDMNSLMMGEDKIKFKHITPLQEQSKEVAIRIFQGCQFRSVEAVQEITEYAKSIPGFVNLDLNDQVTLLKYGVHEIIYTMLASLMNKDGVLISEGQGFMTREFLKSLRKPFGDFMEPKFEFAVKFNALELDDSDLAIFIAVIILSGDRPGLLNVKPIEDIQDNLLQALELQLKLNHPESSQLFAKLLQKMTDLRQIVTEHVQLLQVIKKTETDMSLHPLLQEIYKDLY
Method in brief: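 Transient transfection of HepG2 with GAL4-UAS-driven reporter units; chemical dosing 24 h; total RNA → oligo(dT) RT → PCR with reporter primers → 6-FAM primer extension → HpaI digest 2 h 37 C → capillary electrophoresis. Positive direction vs DMSO.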

[13] = biological target: Nuclear receptor subfamily 1 group I member 2 (Homo sapiens) (UniProt O75469); experiment: ATG_PXR_TRANS: Attagene TRANS-FACTORIAL HepG2 Assay for human Pregnane X Receptor (PXR) (AID 2283008; active means hit-call score of the fitted dose curve at least 0.9, where 1 is the maximum)
Chain of Nuclear receptor subfamily 1 group I member 2 (Homo sapiens) (O75469 whole entry, looked up, the tested form may be a part): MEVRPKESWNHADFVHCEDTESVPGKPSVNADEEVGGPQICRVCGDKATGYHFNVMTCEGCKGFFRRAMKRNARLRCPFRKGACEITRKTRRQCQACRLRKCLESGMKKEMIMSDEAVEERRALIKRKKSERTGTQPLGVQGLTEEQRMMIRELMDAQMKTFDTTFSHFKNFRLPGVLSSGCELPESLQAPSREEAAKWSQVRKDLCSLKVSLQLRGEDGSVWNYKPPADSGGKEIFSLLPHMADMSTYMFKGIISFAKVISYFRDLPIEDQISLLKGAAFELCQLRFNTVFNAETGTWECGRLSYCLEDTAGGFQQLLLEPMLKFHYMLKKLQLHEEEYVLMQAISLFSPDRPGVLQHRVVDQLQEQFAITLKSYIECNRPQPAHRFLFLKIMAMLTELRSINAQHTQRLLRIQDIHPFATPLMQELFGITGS
Method in brief: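 HepG2 cells transiently transfected with multiple reporter units, here a PXR-GAL4 chimera driving a GAL4-UAS reporter; 24 h compound exposure. Reporter mRNA measured by RT-PCR, FAM labelling and capillary electrophoresis; gain of signal fitted against DMSO baseline.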

[14] = BSK_3C_TissueFactor: BioMAP Diversity Plus: 3C Assay for Tissue Factor Biomarker Activity (AID 2282997); conditions: BioMAP 3C HUVEC, tissue factor biomarker readout; actives raise or lower the signal
Method in brief: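 Endothelial monolayers (human umbilical vein, primary) are dosed, incubated 24 h, and assayed for Tissue Factor by ELISA; DMSO serves as negative control for bidirectional fitting.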

[15] = biological target: human Peroxisome Proliferator-activated Receptor delta (PPARd), PPARD (gene 5467) (UniProt Q03181); experiment: ATG_PPARd_TRANS: Attagene TRANS-FACTORIAL HepG2 Assay for human Peroxisome Proliferator-activated Receptor delta (PPARd) (AID 2283002; active means hit-call score of the fitted dose curve at least 0.9, where 1 is the maximum)
Chain of human Peroxisome Proliferator-activated Receptor delta (PPARd), PPARD (gene 5467) (Q03181 whole entry, looked up, the tested form may be a part): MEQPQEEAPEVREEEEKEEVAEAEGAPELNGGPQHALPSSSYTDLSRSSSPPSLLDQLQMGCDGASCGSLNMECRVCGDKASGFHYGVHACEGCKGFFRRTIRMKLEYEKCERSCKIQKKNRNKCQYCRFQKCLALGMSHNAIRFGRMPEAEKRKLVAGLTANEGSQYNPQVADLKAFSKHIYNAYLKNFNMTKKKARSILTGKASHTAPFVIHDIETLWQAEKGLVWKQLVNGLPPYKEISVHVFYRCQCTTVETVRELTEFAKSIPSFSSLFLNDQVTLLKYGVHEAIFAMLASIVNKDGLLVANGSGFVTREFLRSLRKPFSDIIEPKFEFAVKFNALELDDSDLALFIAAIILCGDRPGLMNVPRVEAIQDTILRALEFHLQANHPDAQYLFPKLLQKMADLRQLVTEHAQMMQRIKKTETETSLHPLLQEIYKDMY
Method in brief: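 Transient HepG2 transfection (multiple GAL4-UAS RTUs, chimeric receptor-Gal4); 24 h dosing; total RNA → oligo(dT) RT → PCR → 6-FAM primer extension → HpaI cut → CE. Positive direction vs DMSO.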

[16] = biological target: human Retinoic Acid Receptor beta (RARb), RARB (gene 5915) (UniProt P10826); experiment: ATG_RARb_TRANS: Attagene TRANS-FACTORIAL HepG2 Assay for human Retinoic Acid Receptor beta (AID 2283004; active means hit-call score of the fitted dose curve at least 0.9, where 1 is the maximum)
Chain of human Retinoic Acid Receptor beta (RARb), RARB (gene 5915) (P10826 whole entry, looked up, the tested form may be a part): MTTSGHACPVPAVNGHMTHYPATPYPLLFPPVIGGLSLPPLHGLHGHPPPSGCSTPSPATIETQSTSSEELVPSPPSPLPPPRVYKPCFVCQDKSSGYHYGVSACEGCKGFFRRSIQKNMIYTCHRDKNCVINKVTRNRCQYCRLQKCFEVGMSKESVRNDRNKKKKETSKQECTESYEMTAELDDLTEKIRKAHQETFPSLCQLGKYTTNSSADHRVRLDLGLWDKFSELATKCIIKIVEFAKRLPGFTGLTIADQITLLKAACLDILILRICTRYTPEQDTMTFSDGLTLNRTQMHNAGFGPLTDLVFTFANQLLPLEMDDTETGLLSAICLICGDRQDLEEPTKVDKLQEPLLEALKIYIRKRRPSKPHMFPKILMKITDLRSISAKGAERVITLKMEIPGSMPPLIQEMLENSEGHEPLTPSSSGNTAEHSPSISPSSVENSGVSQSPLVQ
Method in brief: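 Fluorescent capillary-electrophoresis detection of GAL4-UAS reporter mRNA defines the endpoint, with induction over DMSO-treated wells scored as activity. Transiently transfected human hepatoma HepG2 cells expressing exogenous NR–Gal4 proteins are exposed to test chemicals for 24 h.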

[17] = biological target: Retinoic acid receptor alpha (Homo sapiens) (UniProt P10276); experiment: ATG_RARa_TRANS: Attagene TRANS-FACTORIAL HepG2 Assay for human Retinoic Acid Receptor alpha (RARa) (AID 2283005; active means hit-call score of the fitted dose curve at least 0.9, where 1 is the maximum)
Chain of Retinoic acid receptor alpha (Homo sapiens) (P10276 whole entry, looked up, the tested form may be a part): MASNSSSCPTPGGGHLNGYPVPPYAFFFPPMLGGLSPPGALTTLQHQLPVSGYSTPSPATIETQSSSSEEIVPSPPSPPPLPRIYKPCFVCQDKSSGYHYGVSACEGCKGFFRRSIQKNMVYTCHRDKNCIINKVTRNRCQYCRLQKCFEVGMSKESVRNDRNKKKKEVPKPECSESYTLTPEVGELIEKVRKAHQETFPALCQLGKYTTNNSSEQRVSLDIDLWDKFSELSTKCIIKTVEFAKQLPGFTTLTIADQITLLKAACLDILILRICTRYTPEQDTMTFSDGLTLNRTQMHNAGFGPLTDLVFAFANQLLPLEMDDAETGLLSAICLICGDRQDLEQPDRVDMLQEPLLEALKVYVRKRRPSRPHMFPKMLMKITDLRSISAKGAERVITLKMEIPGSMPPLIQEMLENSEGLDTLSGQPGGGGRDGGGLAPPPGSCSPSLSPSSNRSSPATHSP
Method in brief: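 Reporter transcripts, measured by RT-PCR with fluorescent labeling and capillary electrophoresis after 24 h dosing, reflect activity of an exogenous human RARa–GAL4 fusion in transiently transfected HepG2. Fitted for increase relative to DMSO.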

[18] = biological target: human RAR-related Orphan Receptor beta (RORb), RORB (gene 6096) (UniProt Q92753); experiment: ATG_RORb_TRANS: Attagene TRANS-FACTORIAL HepG2 Assay for human RAR-related Orphan Receptor beta (RORb) (AID 2283010; active means hit-call score of the fitted dose curve at least 0.9, where 1 is the maximum)
Chain of human RAR-related Orphan Receptor beta (RORb), RORB (gene 6096) (Q92753 whole entry, looked up, the tested form may be a part): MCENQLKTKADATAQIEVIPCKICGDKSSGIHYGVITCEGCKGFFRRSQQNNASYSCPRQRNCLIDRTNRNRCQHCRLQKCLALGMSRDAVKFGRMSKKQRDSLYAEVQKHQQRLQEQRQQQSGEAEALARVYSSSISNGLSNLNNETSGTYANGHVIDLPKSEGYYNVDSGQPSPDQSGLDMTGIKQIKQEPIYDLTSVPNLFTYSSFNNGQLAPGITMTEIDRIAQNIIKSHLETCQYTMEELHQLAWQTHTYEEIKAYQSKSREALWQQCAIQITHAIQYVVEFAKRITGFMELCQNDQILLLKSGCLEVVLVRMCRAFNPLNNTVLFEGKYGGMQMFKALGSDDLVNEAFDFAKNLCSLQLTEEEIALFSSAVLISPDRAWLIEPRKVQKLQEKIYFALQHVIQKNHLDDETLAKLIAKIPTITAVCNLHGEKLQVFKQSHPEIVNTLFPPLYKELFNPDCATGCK
Method in brief: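 HepG2 cells transiently transfected with GAL4-UAS reporter units expressing chimeric NR-Gal4 protein; reporter mRNA measured 24 h after dosing by RT-PCR, 6-FAM labelling and capillary electrophoresis. Gain-of-signal fitted relative to DMSO baseline.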

[19] = biological target: human RAR-related Orphan Receptor gamma (RORg), RORC (gene 6097) (UniProt P51449); experiment: ATG_RORg_TRANS: Attagene TRANS-FACTORIAL HepG2 Assay for human RAR-related Orphan Receptor gamma (RORg) (AID 2283011; active means hit-call score of the fitted dose curve at least 0.9, where 1 is the maximum)
Chain of human RAR-related Orphan Receptor gamma (RORg), RORC (gene 6097) (P51449 whole entry, looked up, the tested form may be a part): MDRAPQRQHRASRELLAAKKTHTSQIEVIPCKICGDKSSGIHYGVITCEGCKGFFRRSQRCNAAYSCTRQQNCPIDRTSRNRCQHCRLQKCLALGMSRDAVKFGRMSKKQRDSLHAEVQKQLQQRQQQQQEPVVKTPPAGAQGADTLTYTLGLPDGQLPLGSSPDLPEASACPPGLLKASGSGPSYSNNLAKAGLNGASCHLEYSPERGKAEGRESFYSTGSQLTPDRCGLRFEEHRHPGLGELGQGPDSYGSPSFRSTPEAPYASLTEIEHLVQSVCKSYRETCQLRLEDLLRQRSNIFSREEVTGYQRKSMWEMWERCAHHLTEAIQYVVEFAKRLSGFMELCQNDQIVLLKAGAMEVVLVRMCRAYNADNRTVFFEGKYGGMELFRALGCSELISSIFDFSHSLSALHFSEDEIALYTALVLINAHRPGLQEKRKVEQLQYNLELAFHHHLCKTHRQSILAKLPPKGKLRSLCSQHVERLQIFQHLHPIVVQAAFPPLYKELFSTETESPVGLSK
Method in brief: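 Chimeric RORg-Gal4 transactivation in transfected HepG2; 24 h exposure; RT-PCR/capillary electrophoresis readout of reporter mRNA, DMSO baseline.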

[20] = biological target: human Retinoic Acid Receptor gamma (RARg), RARG (gene 5916) (UniProt P13631); experiment: ATG_RARg_TRANS: Attagene TRANS-FACTORIAL HepG2 Assay for human Retinoic Acid Receptor gamma (RARg) (AID 2283009; active means hit-call score of the fitted dose curve at least 0.9, where 1 is the maximum)
Chain of human Retinoic Acid Receptor gamma (RARg), RARG (gene 5916) (P13631 whole entry, looked up, the tested form may be a part): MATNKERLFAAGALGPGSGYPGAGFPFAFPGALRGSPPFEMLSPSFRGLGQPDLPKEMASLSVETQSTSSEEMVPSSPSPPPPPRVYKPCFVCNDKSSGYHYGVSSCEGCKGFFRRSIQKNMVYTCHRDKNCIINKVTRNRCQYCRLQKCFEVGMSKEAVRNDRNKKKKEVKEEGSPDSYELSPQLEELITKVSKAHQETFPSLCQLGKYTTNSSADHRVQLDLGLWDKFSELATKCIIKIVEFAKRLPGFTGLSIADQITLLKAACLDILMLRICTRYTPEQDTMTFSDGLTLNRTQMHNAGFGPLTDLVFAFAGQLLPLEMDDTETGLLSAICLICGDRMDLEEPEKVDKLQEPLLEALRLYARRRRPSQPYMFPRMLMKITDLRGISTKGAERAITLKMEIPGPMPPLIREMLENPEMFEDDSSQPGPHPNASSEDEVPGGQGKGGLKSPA
Method in brief: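 HepG2 transiently transfected with GAL4-UAS reporter units and chimeric NR-Gal4 constructs; 24 h compound exposure. Reporter mRNA quantified by RT-PCR, FAM labeling, HpaI digestion and capillary electrophoresis; gain-of-signal versus DMSO.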

Measured: AC50

Cc1ccccc1OP(=O)(Oc1ccccc1)Oc1ccccc1
inactive: [1] | [2] | [4] | [5] | [9] | [10]
active: [3] 12.3 µM | [6] 35.3 µM | [7] 20 µM | [8] 28.7 µM | [11] 20 µM | [12] 3.74 µM | [13] 0.736 µM

CCOP(=O)(OCC)OC(=CCl)c1ccc(Cl)cc1Cl
active: [3] 7.84 µM | [14] 20 µM | [6] 31.5 µM | [8] 30.9 µM | [11] 28.9 µM | [12] 27.4 µM | [13] 0.62 µM
not listed: [9] | [17] | [18] | [19] | [20]
inactive: all other assays above

O=C(NC(=O)c1c(F)cccc1F)Nc1cc(Cl)c(Oc2ncc(C(F)(F)F)cc2Cl)c(Cl)c1
inactive: [1] | [2] | [4] | [5] | [15] | [12] | [13]
active: [3] 31.9 µM

CC(C)[N+](=O)[O-]
not listed: [6] | [7] | [8] | [9] | [10] | [11] | [14] | [20]
inactive: all other assays above

BrCc1ccc(Br)cc1
inactive: [1] | [2] | [3] | [4] | [5] | [15] | [12] | [13] | [19]

ClCCCCl
inactive: [1] | [2] | [3] | [4] | [5] | [15] | [13] | [19]

CC(C)C(C)(N)C#N (configuration not stated)
inactive: [1] | [2] | [3] | [4] | [5] | [15] | [17] | [13] | [19]

O=C=Nc1ccc(Cl)cc1
inactive: [2] | [3] | [4] | [5] | [16] | [12] | [13] | [19]
active: [1] 149 µM

C[As+](C)(C)CC(=O)[O-]
inactive: [1] | [2] | [3] | [4] | [5] | [17] | [13] | [18] | [19]

Cc1cc(-c2cc(C)c(N)c(C)c2)cc(C)c1N
active: [5] 80.2 µM | [12] 36.3 µM | [13] 27 µM
not listed: [6] | [7] | [8] | [9] | [10] | [11] | [14]
inactive: all other assays above

ClCCN1CCOCC1
inactive: [1] | [2] | [3] | [4] | [5] | [15] | [19]
